According to PubChem BioAssay (NCI):
Values joined by “and” are separate entries in the source; they are usually repeats but may differ in a detail not shown here. Equal entries are not always repeated. About 79,000 compounds went through this panel and 15% of them were active in at least one assay; those are over-represented in the sample as a whole. Where a structure was tested more than once in an assay, its records may differ in their call. Active and inactive are the calls of the source. No stated cut-off is given here; in the data, active means growth inhibition above about 70%; inactive means the rest.

Key:
[1] = NCI Yeast Anticancer Drug Screen. Data for the rad52 strain (AID 147);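 further: 0% = growth of vehicle-treated control cultures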; conditions: S. cerevisiae rad52 mutant growth inhibition, stronger effect = higher value
Procedure, shortened: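 Screen used a yeast mutant impaired in DNA repair. After compound exposure, growth was measured. Values reflect inhibition compared with vehicle-treated cells.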

[2] = NCI Yeast Anticancer Drug Screen. Data for the wt1 strain (AID 149);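 further: 0% = growth of vehicle-treated wt1 cultures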; conditions: S. cerevisiae wt1 strain (SPY 50644) growth inhibition, stronger effect = higher value
Procedure, shortened: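 Measured: growth of wt1 yeast under compound versus vehicle treatment, reported as inhibition.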

[3] = NCI Yeast Anticancer Drug Screen. Data for the rad50EPP+ strain (AID 151);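 further: 0% = growth of vehicle-treated control cultures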; conditions: S. cerevisiae rad50 mutant strain, stronger effect = higher value
Procedure, shortened: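 Exposing the rad50EPP+ strain to each compound, growth was compared with vehicle-only cultures to give inhibition.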

[4] = NCI Yeast Anticancer Drug Screen. Data for the mgt1 strain (AID 153); conditions: S. cerevisiae mgt1 mutant growth inhibition, stronger effect = higher value
Procedure, shortened: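 Genetically defined yeast (mgt1) treated with compound; inhibition of growth expressed against vehicle-treated controls.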

[5] = NCI Yeast Anticancer Drug Screen. Data for the rad50 strain (AID 155);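 further: 0% = growth of vehicle-only cultures of the same strain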; conditions: S. cerevisiae rad50 strain growth inhibition, stronger effect = higher value
Procedure, shortened: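 Growth of the mutant yeast was measured after compound exposure and referenced to vehicle-treated cultures.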

[6] = NCI Yeast Anticancer Drug Screen. Data for the mec2-1 strain (AID 157); conditions: S. cerevisiae mec2-1 strain, stronger effect = higher value
Procedure, shortened: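 Readout is yeast growth inhibition, normalised to vehicle-treated controls, in the mec2-1 strain exposed to compound.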

[7] = NCI Yeast Anticancer Drug Screen. Data for the rad14 strain (AID 159);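 further: 0% = growth of vehicle-treated control cultures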; conditions: S. cerevisiae rad14 strain growth inhibition, stronger effect = higher value
Procedure, shortened: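 Here, inhibition of yeast growth was measured after compound exposure, using a strain with a genetic defect in DNA damage repair and vehicle-treated cultures as the reference.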

[8] = NCI Yeast Anticancer Drug Screen. Data for the sgs1 mgt1 strain (AID 161);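 further: 0% = growth of cultures given vehicle only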; conditions: S. cerevisiae sgs1 mgt1 strain, stronger effect = higher value
Procedure, shortened: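 This yeast growth screen uses a strain with defined DNA-repair lesions; compound-treated growth is compared with vehicle-treated growth.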

[9] = NCI Yeast Anticancer Drug Screen. Data for the CLN2oe strain (AID 163);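 further: 0% = growth of vehicle-only control cultures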; conditions: S. cerevisiae CLN2oe strain, stronger effect = higher value
Procedure, shortened: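 Values reflect how much compound exposure reduced yeast growth, referenced to vehicle-exposed cells. Assay organism is a strain with a defined genetic change affecting cell-cycle control.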

[10] = NCI Yeast Anticancer Drug Screen. Data for the cln2 rad14 strain (AID 165);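 further: 0% = growth equal to vehicle treated cultures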; conditions: S. cerevisiae cln2 rad14 strain, stronger effect = higher value
Procedure, shortened: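 Relative to vehicle controls, growth inhibition of compound-treated cln2 rad14 yeast was recorded.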

[11] = NCI Yeast Anticancer Drug Screen. Data for the bub3 strain (AID 167); conditions: S. cerevisiae bub3 mutant strain, stronger effect = higher value
Procedure, shortened: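 Whole-cell yeast assay. The mutant strain was incubated with compounds, and growth inhibition was determined by comparison with vehicle-treated cells.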

[12] = NCI Yeast Anticancer Drug Screen. Data for the wt2 strain (AID 169);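 further: 0% = growth of vehicle-treated yeast cultures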; conditions: S. cerevisiae wt2 strain growth inhibition, stronger effect = higher value
Procedure, shortened: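 Values express reduction in yeast growth under compound treatment, referenced to vehicle-treated cells.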

[13] = NCI Yeast Anticancer Drug Screen. Data for the sgs1 strain (AID 173);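 further: 0% = growth of vehicle-only control cultures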; conditions: S. cerevisiae sgs1 mutant, stronger effect = higher value
Procedure, shortened: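 Treat defined-mutant yeast with compound; measure growth; calculate inhibition relative to vehicle-treated cells.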

[14] = NCI Yeast Anticancer Drug Screen. Data for the mlh1 rad18 strain (AID 175); conditions: S. cerevisiae mlh1 rad18 strain growth inhibition, stronger effect = higher value
Procedure, shortened: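 Test agents were incubated with a yeast strain of defined genotype (DNA damage repair defect). Inhibition of growth was derived by comparison with vehicle-exposed cultures.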

[15] = NCI Yeast Anticancer Drug Screen. Data for the rad18 strain (AID 177); conditions: S. cerevisiae rad18 mutant growth inhibition, stronger effect = higher value
Procedure, shortened: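 A genetically defined yeast mutant impaired in DNA damage repair was treated with test compounds, then its growth was measured against cultures receiving vehicle alone.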

[16] = NCI Yeast Anticancer Drug Screen. Data for the mlh1 strain (AID 171);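 further: 0% = growth of vehicle-treated control cultures of the same strain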; conditions: S. cerevisiae mlh1 strain growth inhibition, stronger effect = higher value
Procedure, shortened: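 Steps: expose the defined-mutant yeast strain to compound; expose a parallel culture to vehicle; measure growth; express compound effect as inhibition relative to the vehicle culture.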

[17] = at 5.0 µM (retest, dose inferred, filed as 0.5)
[18] = at 50.0 µM (retest, dose inferred, filed as 5.0)

Measured: growth inhibition

S=c1sc2c(s1)SCCS2
-2% (inactive) and 75.5% (active): [8]; at 50.0 µM
inactive: [1]; at 1.2 µM 1% | [1]; at 3.7 µM 1% | [1]; at 11.0 µM 4% | [1]; at 33.0 µM 5% | [1]; at 100.0 µM 7% | [2]; at 1.2 µM -1% | [2]; at 3.7 µM 1% | [2]; at 11.0 µM 1% | [2]; at 33.0 µM 0% | [2]; at 100.0 µM 2% | [3]; at 1.2 µM 2% | [3]; at 3.7 µM 3% | [3]; at 11.0 µM 6% | [3]; at 33.0 µM 14% | [3]; at 100.0 µM 9% | [4]; at 1.2 µM -2% | [4]; at 3.7 µM -1% | [4]; at 11.0 µM 18% | [4]; at 33.0 µM -14% | [4]; at 100.0 µM 5% | [5]; at 1.2 µM 0% | [5]; at 3.7 µM 3% | [5]; [17] 14% | [5]; at 11.0 µM -16% | [5]; at 33.0 µM 5% | [5]; [18] 49% | [5]; at 50.0 µM 13.7% and 58.8% | [5]; at 100.0 µM 6% | [6]; at 1.2 µM 2% | [6]; at 3.7 µM 2% | [6]; [17] -11% | [6]; at 11.0 µM -1% | [6]; at 33.0 µM -2% | [6]; [18] 23% | [6]; at 50.0 µM 5.65% and 50% | [6]; at 100.0 µM 0% | [7]; at 1.2 µM 1% | [7]; at 3.7 µM -4% | [7]; at 11.0 µM -2% | [7]; at 33.0 µM -1% | [7]; at 100.0 µM 5% | [8]; [17] -8% | [8]; [18] 54% | [9]; at 1.2 µM 0% | [9]; at 3.7 µM 0% | [9]; at 11.0 µM -2% | [9]; at 33.0 µM -4% | [9]; at 100.0 µM 0% | [10]; [17] -14% | [10]; [18] 32% | [10]; at 50.0 µM 7.95% and 60.4% | [11]; at 1.2 µM 1% | [11]; at 3.7 µM 2% | [11]; [17] -20% | [11]; at 11.0 µM 6% | [11]; at 33.0 µM 5% | [11]; [18] 49% | [11]; at 50.0 µM 20.4% and 64.8% | [11]; at 100.0 µM 4% | [12]; at 1.2 µM 1% | [12]; at 3.7 µM 2% | [12]; at 11.0 µM 2% | [12]; at 33.0 µM 3% | [12]; at 100.0 µM 4% | [13]; at 1.2 µM -1% | [13]; at 3.7 µM -1% | [13]; at 11.0 µM 0% | [13]; at 33.0 µM 0% | [13]; at 100.0 µM 3% | [14]; [17] 46% | [14]; [18] 59% | [14]; at 50.0 µM 20.8% and 57.5% | [15]; at 1.2 µM -4% | [15]; at 3.7 µM -3% | [15]; at 11.0 µM -2% | [15]; at 33.0 µM -15% | [15]; at 100.0 µM 6%

Cc1c(-c2ccccn2)ccc2ccccc12
inactive: [1]; at 1.2 µM -2% | [1]; at 3.7 µM -1% | [1]; at 11.0 µM 0% | [1]; at 33.0 µM 2% | [1]; at 100.0 µM 46% | [2]; at 1.2 µM -1% | [2]; at 3.7 µM 0% | [2]; at 11.0 µM -3% | [2]; at 33.0 µM -4% | [2]; at 100.0 µM 18% | [3]; at 1.2 µM -3% | [3]; at 3.7 µM 0% | [3]; at 11.0 µM 10% | [3]; at 33.0 µM 43% | [4]; at 1.2 µM 0% | [4]; at 3.7 µM -1% | [4]; at 11.0 µM -3% | [4]; at 33.0 µM 0% | [5]; at 1.2 µM 6% | [5]; at 3.7 µM 37% | [5]; [17] 1% | [5]; at 11.0 µM 44% | [5]; at 33.0 µM 15% | [5]; [18] 15% | [5]; at 50.0 µM 21.8% | [6]; at 1.2 µM -1% | [6]; at 3.7 µM 0% | [6]; [17] 1% | [6]; at 11.0 µM 1% | [6]; at 33.0 µM -1% | [6]; [18] 15% | [6]; at 50.0 µM 44.5% | [6]; at 100.0 µM 50% | [7]; at 1.2 µM 0% | [7]; at 3.7 µM 0% | [7]; at 11.0 µM 1% | [7]; at 33.0 µM 6% | [7]; at 100.0 µM 43% | [8]; [17] -2% | [8]; [18] 46% | [10]; [17] 1% | [10]; [18] 3% | [10]; at 50.0 µM 25.4% | [11]; at 1.2 µM 3% | [11]; at 3.7 µM 7% | [11]; [17] 18% | [11]; at 11.0 µM 24% | [12]; at 1.2 µM -2% | [12]; at 3.7 µM 7% | [12]; at 11.0 µM -4% | [12]; at 33.0 µM -3% | [12]; at 100.0 µM 43% | [16]; at 1.2 µM 0% | [16]; at 3.7 µM -1% | [16]; at 11.0 µM -76% | [16]; at 33.0 µM 0% | [16]; at 100.0 µM 39% | [13]; at 1.2 µM -2% | [13]; at 3.7 µM -1% | [13]; at 11.0 µM 1% | [13]; at 33.0 µM 24% | [14]; [17] -1% | [14]; [18] 20% | [14]; at 50.0 µM 59.8% | [15]; at 1.2 µM -1% | [15]; at 3.7 µM 2% | [15]; at 11.0 µM 6% | [15]; at 33.0 µM 13% | [15]; at 100.0 µM 67%
active: [3]; at 100.0 µM 71% | [4]; at 100.0 µM 88% | [5]; at 100.0 µM 73% | [8]; at 50.0 µM 80.8% | [11]; at 33.0 µM 70% | [11]; [18] 90% | [11]; at 50.0 µM 94.2% | [11]; at 100.0 µM 96% | [13]; at 100.0 µM 83%
